In PubChem BioAssay (NCI):
Compounds without any hit were thinned out: in the full panel of roughly 83,000, 20% have a hit.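 Plates (96-well) were seeded with cells, treated with compound at one concentration, and incubated for 48 hours before percent growth was determined.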 A number with no mark means an inactive call. Activity calls are given as the source filed them. How the source made its calls: active means growth percent below 10; inactive means the rest.

Tests used:
Assay in all cases: NCI-60 one-dose screen, 48 h (100 = growth as untreated, 0 = no growth, -100 = all killed)
Details in all cases: 10 µM unless noted
[1] = system: NCI-H23 lung
[2] = system: NCI-H226 lung
[3] = system: NCI-H322M lung
[4] = system: HOP-62 NSCLC
[5] = system: NCI-H460 lung
[6] = system: NCI-H522 lung
[7] = system: A549/ATCC NSCLC
[8] = system: 786-0 renal
[9] = system: DU-145 prostate
[10] = system: K-562 leukemia
[11] = system: MALME-3M melanoma
[12] = system: MDA-MB-231 breast
[13] = system: SF-268 CNS
[14] = system: SF-295 CNS
[15] = system: SF-539 CNS
[16] = system: UACC-257 melanoma
[17] = system: M14 melanoma
[18] = system: HCT-15 colon
[19] = system: RXF 393 renal
[20] = system: COLO 205 colon

COc1ccc(/C(=C2\O[C@@H]([C@H](O)CO)[C@H]3OC(C)(C)O[C@@H]23)c2cc(OC)c(OC)c(OC)c2)cc1O
growth [1]: 89.8% | growth [2]: 110% | growth [3]: 109% | growth [4]: 88.4% | growth [5]: 107% | growth [6]: 57.5% | growth [7]: 89.4% | growth [8]: 94.3% | growth [9]: 87.1% | growth [10]: 12.6% | growth [11]: 75.7% | growth [12]: 97% | growth [13]: 71.1% | growth [14]: 92.5% | growth [15]: 68.2% | growth [16]: 97.9% | growth [17]: 47.7% | growth [18]: 62.2%

CCCCCCCC1(C)NC(=O)NC1=O (stereo unspecified)
growth [1]: 132% | growth [2]: 113% | growth [3]: 119% | growth [4]: 102% | growth [5]: 104% | growth [6]: 99.6% | growth [7]: 122% | growth [8]: 108% | growth [9]: 115% | growth [10]: 90.6% | growth [11]: 126% | growth [12]: 116% | growth [13]: 106% | growth [14]: 124% | growth [15]: 97.6% | growth [16]: 114% | growth [17]: 106% | growth [18]: 113%

C=C(C)[C@H]1CC/C(C)=C/CC[C@]2(C)O[C@H]2CC/C(C=O)=C\C1O (stereo partly specified)
growth [1]: 112% | growth [2]: 106% | growth [3]: 111% | growth [4]: 105% | growth [5]: 104% | growth [6]: 113% | growth [7]: 108% | growth [8]: 115% | growth [9]: 106% | growth [10]: 124% | growth [12]: 92.4% | growth [19]: 111% | growth [13]: 106% | growth [15]: 106% | growth [16]: 154% | growth [17]: 115% | growth [18]: 118%

CCOC(=O)C1=NN(c2ccc(Cl)cc2)C2C3N(c4ccc(Cl)cc4)N=C(C(=O)OCC)N3c3ccccc3N12 (stereo unspecified)
growth [1]: 87% | growth [2]: 107% | growth [3]: 98.5% | growth [4]: 114% | growth [5]: 106% | growth [6]: 88.7% | growth [7]: 99% | growth [8]: 95.6% | growth [9]: 118% | growth [10]: 70.7% | growth [11]: 132% | growth [12]: 103% | growth [19]: 106% | growth [13]: 102% | growth [15]: 116% | growth [16]: 119% | growth [17]: 102% | growth [18]: 121%

O=C(c1ccccc1)c1ccco1
growth [1]: 99.2% | growth [2]: 106% | growth [3]: 105% | growth [4]: 105% | growth [5]: 105% | growth [6]: 89.3% | growth [7]: 97% | growth [8]: 101% | growth [9]: 113% | growth [10]: 102% | growth [11]: 108% | growth [12]: 93.6% | growth [19]: 131% | growth [13]: 98.5% | growth [15]: 92.5% | growth [16]: 89.3% | growth [17]: 98.7% | growth [18]: 104%

CCn1c2ccccc2c2ccc(C(C)=O)cc21
growth [1]: 101% | growth [2]: 91.8% | growth [3]: 126% | growth [4]: 103% | growth [5]: 108% | growth [6]: 96.6% | growth [7]: 103% | growth [8]: 102% | growth [9]: 93.5% | growth [11]: 113% | growth [12]: 114% | growth [19]: 105% | growth [13]: 90.8% | growth [14]: 116% | growth [15]: 96.5% | growth [16]: 108% | growth [17]: 105% | growth [18]: 107%

NC(N)=N/N=C(/c1ccccc1)c1ccc(Cl)cc1
growth [1]: 83.9% | growth [2]: 88.8% | growth [3]: 57.7% | growth [4]: 85% | growth [5]: 52.3% | growth [6]: 59.5% | growth [7]: 68.3% | growth [8]: 69.1% | growth [9]: 83% | growth [10]: 42.5% | growth [11]: 115% | growth [12]: 105% | growth [19]: 94.9% | growth [13]: 62.2% | growth [15]: 93.3% | growth [16]: 38.4% | growth [17]: 59.6% | growth [18]: 56.6%

CNc1ccc(CSc2ccc(Cl)cc2)cc1
growth [1]: 108% | growth [2]: 84.6% | growth [3]: 123% | growth [4]: 87.4% | growth [5]: 105% | growth [6]: 75.6% | growth [7]: 93.6% | growth [8]: 71% | growth [9]: 127% | growth [10]: 82% | growth [12]: 103% | growth [19]: 111% | growth [13]: 96.3% | growth [15]: 98.2% | growth [16]: 97.4% | growth [17]: 103% | growth [18]: 94.8%

CC(C)(C)c1ccc(S(=O)(=O)O)s1
growth [1]: 115% | growth [2]: 107% | growth [3]: 111% | growth [4]: 99% | growth [5]: 106% | growth [6]: 89.6% | growth [7]: 99.2% | growth [8]: 95.6% | growth [9]: 108% | growth [10]: 77% | growth [12]: 93.1% | growth [19]: 105% | growth [13]: 102% | growth [15]: 99.3% | growth [16]: 117% | growth [17]: 107% | growth [18]: 107%

C/C(=N/N=C(N)N)c1ccc(Cl)cc1
growth [1]: 95.1% | growth [2]: 96% | growth [3]: 90.2% | growth [4]: 98.8% | growth [5]: 102% | growth [6]: 89% | growth [7]: 106% | growth [8]: 89.6% | growth [9]: 106% | growth [10]: 67.8% | growth [11]: 143% | growth [12]: 84% | growth [19]: 90.5% | growth [13]: 101% | growth [15]: 100% | growth [16]: 77.1% | growth [17]: 86.9% | growth [18]: 102%

O=C(C(=O)N1CCOCC1)c1ccc(OC2OC(CO)C(O)C(O)C2O)cc1 (stereo unspecified)
growth [1]: 106% | growth [2]: 107% | growth [3]: 115% | growth [4]: 107% | growth [5]: 110% | growth [6]: 79.9% | growth [7]: 107% | growth [8]: 103% | growth [9]: 125% | growth [11]: 129% | growth [12]: 107% | growth [19]: 112% | growth [13]: 115% | growth [14]: 115% | growth [15]: 96.3% | growth [16]: 96.5% | growth [17]: 102% | growth [18]: 104%

O=Cc1c[nH]c2ccc(NC(=O)OCc3ccccc3)cc12
growth [1]: 95.4% | growth [2]: 89.7% | growth [3]: 88.6% | growth [4]: 105% | growth [5]: 68.4% | growth [6]: 94.1% | growth [7]: 106% | growth [8]: 95.8% | growth [9]: 113% | growth [10]: 72.2% | growth [11]: 186% | growth [12]: 88.4% | growth [19]: 96.6% | growth [13]: 102% | growth [15]: 110% | growth [16]: 85.6% | growth [17]: 105% | growth [18]: 67.1%

O=C(/C=C/c1ccc(O)c(O)c1)N1CCN(c2ccc(Cl)cc2)CC1
growth [1]: 62.9% | growth [2]: 63.8% | growth [3]: 85.1% | growth [4]: 88.2% | growth [5]: 46.4% | growth [6]: -3.39% (active) | growth [7]: 61.2% | growth [8]: 73.1% | growth [9]: 69.4% | growth [10]: 61.8% | growth [11]: 66.2% | growth [12]: 59.2% | growth [19]: 58% | growth [13]: 57% | growth [15]: 66.4% | growth [16]: 81.8% | growth [17]: 67.8% | growth [18]: 48.5%

Oc1ccc(Cc2ccc(O)c(C3CC(c4ccc(Cl)cc4)=NN3)c2)cc1C1CC(c2ccc(Cl)cc2)=NN1 (stereo unspecified)
growth [1]: 17.4% | growth [2]: 53.6% | growth [3]: 7.95% (active) | growth [4]: 31.6% | growth [5]: 4.56% (active) | growth [6]: -6.56% (active) | growth [7]: 14.7% | growth [8]: 18.2% | growth [9]: 32.6% | growth [11]: 29.7% | growth [12]: 12.7% | growth [19]: 66.5% | growth [13]: 29.8% | growth [14]: -26.9% (active) | growth [15]: 40.7% | growth [16]: 23.7% | growth [17]: 24.5% | growth [18]: 17.2%

Cn1cc(-c2csc(-c3cn(C)c4ncccc34)n2)c2cc(F)cnc21
growth [1]: 70.5% | growth [2]: 94.4% | growth [3]: 112% | growth [4]: 99.1% | growth [5]: 84.1% | growth [6]: 22.2% | growth [7]: 73.6% | growth [8]: 91% | growth [11]: 80.7% | growth [12]: 62.6% | growth [19]: 82.4% | growth [13]: 95.4% | growth [14]: 69.5% | growth [15]: 101% | growth [16]: 84.1% | growth [17]: 62.8% | growth [18]: 61%

COc1ccc2c(c1)nc(N)c1c3cc(C)c(C)cc3cn21
growth [1]: 80.4% | growth [2]: 86.8% | growth [3]: 94% | growth [4]: 84.7% | growth [5]: 48.4% | growth [6]: 19.6% | growth [7]: 79.4% | growth [8]: 91.2% | growth [11]: 76.5% | growth [12]: 84.6% | growth [19]: 78.1% | growth [13]: 75.6% | growth [14]: 64.3% | growth [15]: 95.7% | growth [16]: 83.7% | growth [17]: 57.5% | growth [18]: 48.7%

CCN(CC)CCOc1ccccc1-n1c(C)ccc1-c1ccccc1
growth [1]: 102% | growth [2]: 92% | growth [3]: 80.1% | growth [4]: 106% | growth [5]: 44.2% | growth [6]: 101% | growth [7]: 88.2% | growth [20]: 70.3% | growth [9]: 103% | growth [10]: -48.1% (active) | growth [11]: 89% | growth [12]: 102% | growth [19]: 84.6% | growth [13]: 78.5% | growth [14]: 93% | growth [15]: 92.7% | growth [16]: 100% | growth [18]: 90.5%
